± gives the standard deviation.
test system: MILI (PIWIL2) piRISC loaded with L1MC piRNA (26 nt); experiment: pre-steady-state target cleavage rate (min^-1); guide: L1MC piRNA 5'p-UAACUAAAUACUAUGCAAGCUGUAGG; MIWI and MILI are mouse PIWI proteins and EfPiwi is from a freshwater sponge; tags in brackets are library labels; higher = faster piRNA-guided slicing of the target; conditions: auxiliary factor: none (no GTSF1)
How it was run: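 For Cleave-'n-Seq, a transcribed, DNA-blocked target RNA library […] met 1 nM active affinity-purified piRISC with one synthetic guide at 33 °C for 0–8 or 0–960 min in HEPES–potassium acetate buffer, with or without 500 nM GTSF1 partner protein. Uncleaved targets were sequenced and normalised to depth and weakly complementary targets, with three trials pooled and k3 capped at 0.0001 min^-1. A burst-and-steady-state fit supplied the pre-steady-state cleavage rate.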
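Note: 1 nM active piRISC with 0.1 nM target library at 33 °C single turnover.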

| Sequence | pre-steady-state target cleavage rate |
| --- | --- |
| UCCUGGAUGUCGAACGAUAGUAUAUUAGUUA | < 0.0001 |
| UCCUGGAUGUCGAUCCAUAGUAUUUAGAUA | < 0.0001 |
| UCCUGGAUGUGCUUGCAUAGAUAUUUAGUUA | 0.00495 ± 0.0023 |
| UCCUGGAUGUCGAACGUAUGAAUUUUGUUA | < 0.0001 |
| UCCUGGAUCAGCUACCAUAGUAUUUUCAAA | < 0.0001 |
